ChEMBL document CHEMBL4513135, “CO-ADD screening of IQOG CSIS (Spain) compounds”
Values joined by “and” are separate entries in the source; they are usually repeats but may differ in a detail not shown here. Equal entries are not always repeated. Results with a measured potency or affinity are listed apart.

Assays:
Staphylococcus aureus = conditions: Concentration 32 ug.mL-1, ASSAY_TEST Inhibition of Bacterial Growth, detection method Absorption (OD600), MEDIA CAMHB, plate type 384well, NBS, CORNING #3640, time 18 hr
Escherichia coli = conditions: Concentration 32 ug.mL-1, ASSAY_TEST Inhibition of Bacterial Growth, detection method Absorption (OD600), MEDIA CAMHB, plate type 384well, NBS, CORNING #3640, time 18 hr

N#CC1(Br)C(=N)Oc2ccc3ccccc3c2C1c1ccccc1 (configuration not stated)
Inhibition (Staphylococcus aureus; 32 ug/mL): 27.29% and 36.87% | Inhibition (Escherichia coli; 32 ug/mL): -8.37% and -7.39%

O=C(Cc1c[nH]c2ccccc12)NNCCc1ccccc1
Inhibition (Staphylococcus aureus): 4.22% | Inhibition (Escherichia coli): 5.19%

C#CCNc1nc(NCCC2CCN(Cc3ccccc3)CC2)c(C#N)cc1C#N
Inhibition (Staphylococcus aureus): -4.51% | Inhibition (Escherichia coli): -8.4%

COc1ccc(C2C(C#N)=C(Cl)Oc3c2ccc2ccccc32)cc1OC (configuration not stated)
Inhibition (Staphylococcus aureus): -3.84% | Inhibition (Escherichia coli): -30%

CN(C)c1nc(Cl)c(C#N)c(-c2ccccc2)c1C#N
Inhibition (Staphylococcus aureus): -17.89% | Inhibition (Escherichia coli): -6.44%

Cc1ccc(CNNC(=O)c2c[nH]c3ccccc23)cc1
Inhibition (Staphylococcus aureus): -8.4% | Inhibition (Escherichia coli): -3.7%

N#CC1=C(Cl)Oc2c(ccc3ccccc23)C1c1ccccc1 (configuration not stated)
Inhibition (Staphylococcus aureus): 14.99% | Inhibition (Escherichia coli): -36.62%

O=C(Cc1ccccc1)N/N=C/c1c[nH]c2ccccc12
Inhibition (Staphylococcus aureus): 9.24% | Inhibition (Escherichia coli): 17.46%

Cn1ccnc1C1C2=C(CC(C)(C)CC2=O)Oc2nc3c(c(N)c21)CCCC3 (configuration not stated)
Inhibition (Staphylococcus aureus): 8.97% | Inhibition (Escherichia coli): -15.11%

COc1ccc2c(c1)cc(CN(C)Cc1cn(Cc3ccccc3)nn1)n2C
Inhibition (Staphylococcus aureus): 6.23% | Inhibition (Escherichia coli): -32.11%

CCOC(=O)C1=C(C)OC(N)=C(C#N)C1c1ccc(F)cc1 (configuration not stated)
Inhibition (Staphylococcus aureus): 19.76% | Inhibition (Escherichia coli): -10.2%

COc1ccc(C=C2N=C(SC)N(C)C2=O)cc1
Inhibition (Staphylococcus aureus): -4.46% | Inhibition (Escherichia coli): 0.92%

CCOC(=O)/C(=C\c1ccccc1)C(=O)c1ccccc1
Inhibition (Staphylococcus aureus): 9.55% | Inhibition (Escherichia coli): 10.95%

O=C(NNC(Cc1ccccc1)Cc1ccccc1)c1cc2ccccc2[nH]1
Inhibition (Staphylococcus aureus): -3.72% | Inhibition (Escherichia coli): -3.49%

CC1(C)OC(=O)C(=Cc2ccc([N+](=O)[O-])cc2)C(=O)O1
Inhibition (Staphylococcus aureus): 28.78% | Inhibition (Escherichia coli): 10.5%

Cc1ccc2nc(Cl)c(/C=N/NCc3ccccc3)cc2c1
Inhibition (Staphylococcus aureus): 26.2% | Inhibition (Escherichia coli): 22.89%

N#Cc1cc(C#N)c(Cl)nc1Cl
Inhibition (Staphylococcus aureus): 15.28% | Inhibition (Escherichia coli): -15.75%

CCOC(=O)/C(C#N)=C\c1ccc(Cl)cc1
Inhibition (Staphylococcus aureus): 19.96% | Inhibition (Escherichia coli): 11.69%

C#CCNc1ccc(Cl)nn1
Inhibition (Staphylococcus aureus): 21.22% | Inhibition (Escherichia coli): -28.17%

COc1ccc(-c2cc(-c3cc4ccc(F)cc4nc3Cl)cc(=O)[nH]2)cc1
Inhibition (Staphylococcus aureus): 24.97% | Inhibition (Escherichia coli): -19.12%

CN(C)c1nc(N)c(C#N)c(-c2ccccc2)c1C#N
Inhibition (Staphylococcus aureus): 7.52% | Inhibition (Escherichia coli): 0.57%

O=C1NC(=S)N/C1=C\c1c[nH]c2ccccc12
Inhibition (Staphylococcus aureus): 7.26% | Inhibition (Escherichia coli): 6.43%

N#Cc1cc(C#N)c(N2CCC(Cc3ccccc3)CC2)nc1N
Inhibition (Staphylococcus aureus): -2.68% | Inhibition (Escherichia coli): -8.44%

CCOC(=O)c1cn(C)c2ccccc12
Inhibition (Staphylococcus aureus): 5.67% | Inhibition (Escherichia coli): 4.13%

CCOC(=O)C1=C(C)OC(N)=C(C#N)C1c1ccccc1 (configuration not stated)
Inhibition (Staphylococcus aureus): 25.42% | Inhibition (Escherichia coli): -7.58%

COc1ccc(-c2cc(-c3cc4c(OC)ccc(OC)c4nc3Cl)cc(=O)[nH]2)cc1
Inhibition (Staphylococcus aureus): 22.4% | Inhibition (Escherichia coli): -10.79%

N#CC1=C(Cl)Oc2ccc3ccccc3c2C1c1ccccc1 (configuration not stated)
Inhibition (Staphylococcus aureus): 24.96% | Inhibition (Escherichia coli): 12.43%

COc1ccc(C2C(C#N)=C(N)Oc3[nH]nc(C)c32)cc1 (configuration not stated)
Inhibition (Staphylococcus aureus): 4.82% | Inhibition (Escherichia coli): 6.91%

Clc1ccc(-c2cn3ccccc3n2)cc1
Inhibition (Staphylococcus aureus): 13.75% | Inhibition (Escherichia coli): 15.37%

COc1cccc(-c2c(C#N)c(=O)oc3c2ccc2ccccc23)c1
Inhibition (Staphylococcus aureus): 13.24% | Inhibition (Escherichia coli): 14.42%

CNCc1cc2ccccc2n1C.Cl
Inhibition (Staphylococcus aureus): 7.33% | Inhibition (Escherichia coli): 3.85%

C=C1CN(C)c2c(C#N)cc(C#N)c(=N)n21
Inhibition (Staphylococcus aureus): 13.03% | Inhibition (Escherichia coli): -14.43%

N#C[C@]1(Br)C(=N)Oc2ccc3ccccc3c2[C@@H]1c1ccc([N+](=O)[O-])cc1
Inhibition (Staphylococcus aureus): 26.21% | Inhibition (Escherichia coli): 11.8%

N#CC1(Br)C(=NBr)Oc2ccc3ccccc3c2C1c1cccc([N+](=O)[O-])c1 (configuration not stated)
Inhibition (Staphylococcus aureus): 29.27% | Inhibition (Escherichia coli): -20.79%

CSC1=NC(=Cc2cn(C(c3ccccc3)(c3ccccc3)c3ccccc3)c3ccccc23)C(=O)N1C
Inhibition (Staphylococcus aureus): -1.08% | Inhibition (Escherichia coli): 9.28%

COc1ccc2nc(Cl)c(C=O)cc2c1
Inhibition (Staphylococcus aureus; 32 ug/mL): 19.77% and 20.88% | Inhibition (Escherichia coli; 32 ug/mL): 18.53% and 18.96%

O=C(N/N=C/c1ccc([N+](=O)[O-])cc1)c1cc2ccccc2[nH]1
Inhibition (Staphylococcus aureus): 11.24% | Inhibition (Escherichia coli): 10.51%

COc1ccc(C=C2N=C(c3ccccc3)OC2=O)cc1
Inhibition (Staphylococcus aureus): 12.56% | Inhibition (Escherichia coli): 14.02%

Nc1c2c(nc3c1CC(c1c(Cl)cccc1Cl)C(=O)N3)CCCC2 (configuration not stated)
Inhibition (Staphylococcus aureus): 22.21% | Inhibition (Escherichia coli): 31.42%

C#CCN(Cc1ccccc1)c1nc(N)c(C#N)c(-c2ccccc2)c1C#N
Inhibition (Staphylococcus aureus): 11.64% | Inhibition (Escherichia coli): -2.54%

CNCc1cc2cc(OCc3ccccc3)ccc2n1C.Cl
Inhibition (Staphylococcus aureus): 43.08% | Inhibition (Escherichia coli): 3.38%
